From PubChem BioAssay
HT1080 IDH1KD tx – HT-1080 IDH1 knockdown cell toxicity (counter line); 2% of 360,000 active; Potency, µM (titrated, usually from 46.1 µM), for inactives: top-dose activity, negative = toxicity, most hits filed as cytotoxic; HT-1080 IDH1 knockdown viability, ATP luminescence, 48 h;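 note: potency is the fitted concentration of half-maximal effect; 0% = DMSO wells and -100% = cell-free medium wells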
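In this qHTS, HT-1080 cells depleted of IDH1 are exposed for 48 h at 37 °C to compound titrations. Toxicity is scored from CellTiter-Glo luminescence, with DMSO as full viability and medium alone as none.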
TDP1 cell CPT – growth inhibition of DT40 Tdp1-/-;hTDP1 cells with camptothecin (screen for TDP1 inhibitors). AID 686979. chicken DT40 Tdp1-/-;hTDP1 cells + 20 nM CPT, ATP luminescence, 48 h. 12% of 420,000 active. Potency, µM (top dose mostly 46.2 µM), for inactives: at the highest dose activity change, negative = growth inhibition, hits mostly inhibitors; note: potency is the fitted concentration of half-maximal effect; nearly all actives have a fitted effect of over 55% in size
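Chicken DT40 Tdp1-/- cells stably complemented with human TDP1 were seeded at 400 cells/well in medium containing 20 nM camptothecin, exposed to pin-transferred compounds, and grown at 37 °C for at least 48 hr. Viability was read as ATP luminescence.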
IL-1B inflam inh – inhibitors of inflammasome signaling (IL-1 beta secretion) | 4.7% of 360,000 active | THP-1 LPS/ATP IL-1B secretion, AlphaLISA, 16 h; active compounds read low | activity change, % at 57.5 µM; in the data active = activity change below about -50%; inconclusive = mostly about -30% to -49%
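THP-1 cells pretreated 1 hr with compounds (up to 57.5 uM final), then stimulated with LPS (250 ng/mL final) plus ATP (1.25 mM final); secreted IL-1B measured by AlphaLISA after 16 hr, decreased signal indicating inhibition.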
TDP1 cell noCPT – qHTS for Inhibitors of human tyrosyl-DNA phosphodiesterase 1 (TDP1): qHTS in cells in absence of CPT; DT40 Tdp1-/- hTDP1 cells, no CPT, ATP luminescence, 48 h; Potency, µM (titrated, usually from 46.2 µM), for the others: top-dose activity change, negative = growth inhibition, usual class: inhibitors; 15% of 420,000 active; AID 686978, 2013; note: potency is the fitted concentration of half-maximal effect; nearly all actives have a fitted effect of over 55% in size
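Growth of hTDP1-complemented DT40 Tdp1-knockout cells is measured by ATP luminescence after at least 48 hr compound exposure at 37 °C, with DMSO substituting for the 20 nM CPT used in the parallel screen.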
uPA generation – inhibitors of cell surface uPA generation | Potency, µM (series often up to 38.3 µM), for inactives: at the top dose activity change, negative = inhibition, hits mostly inhibitors | 0.31% of 330,000 active | AID 540303 | cell surface uPA generation assay, qHTS; active = well fitted inhibition curve with a large enough effect; inconclusive = small, poorly fitted or top-dose-only effect; inactive = no such curve, though single readings can be large or run the other way; tested in mouse RAW 264.7 cells; note: potency is the fitted concentration of half-maximal effect; nearly all actives have a fitted effect of over 55% in size
HT1080NT lethal – kills 2HG-producing HT-1080-NT fibrosarcoma cells; 1.6% of 360,000 active; Potency, µM (titrated, usually from 46.1 µM), without a hit: top-dose activity, negative = less viability, hits mostly cytotoxic; AID 686970; HT-1080-NT fibrosarcoma viability, CellTiter-Glo ATP luminescence, 48 h;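 note: NT is the 2HG producing partner of a matched IDH1 knockdown line; potency is the fitted concentration of half-maximal effect; 0% = DMSO-treated cells and -100% = media-only wells without cells; nearly all actives have a fitted effect of over 55% in size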
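A 48-hour cytotoxicity screen used HT-1080-NT cells plated 2 hours before compound delivery. ATP-based CellTiter-Glo luminescence measured viability, normalized to DMSO and no-cell controls.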
Starred values were filed as active, the others as inactive; u = inconclusive; x = no result given; [ ] = another dose, or the depositor's remark. An excerpt weighted towards active compounds, which were near 19% of everything screened. Unless noted, calls come from the whole dose curve; as a rule, active = well fitted curve in the direction sought with a large enough effect; inconclusive = small, poorly fitted or top-dose-only effect, or another doubt; inactive = no such curve, though single readings can be large; an effect the other way counts as inactive or inconclusive. Unless noted, % is set by controls: 0 for no effect and ±100 for the full control effect.

SMILES	HT1080 IDH1KD tx	TDP1 cell CPT	IL-1B inflam inh	TDP1 cell noCPT	uPA generation	HT1080NT lethal
COCCn1c(SCC(=O)Nc2sccc2C(N)=O)nc2cc(Cl)ccc2c1=O	u	u	-54*	u	-6%	u
O=C1CCC([N+](=O)[O-])C(c2cc(Br)ccc2F)N1 (stereo not given)	-15%	5%	1	4%	-3%	-1%
COC(=O)C1=C(C)NC(=O)/C1=C\c1cc(C)n(-c2ccc(F)cc2)c1C	-1%	-5%	u	-28%	1%	-2%
C=C1C(=O)O[C@H]2[C@H]1[C@H](OC(=O)/C(C)=C\C)C[C@]1(CO1)[C@@H]1[C@H](OC(C)=O)C=C(C)[C@]21O	u	12µM*	-104*	13µM*	-9%	5%
O=C(NC1CCCCC1)C(c1ccc2ncccc2c1)N(Cc1ccccc1)C(=O)c1cccs1 (stereo not given)	u	u	-69*	18µM*	0%	u
O=C(CSc1ccccc1C(=O)N1CCN(c2ccc([N+](=O)[O-])cc2)CC1)N1CCCC1	-6%	12µM*	-15	15µM*	-8%	u
COc1ccc(CCn2c(=N)c(C(=O)NCC3CCCO3)cc3c(=O)n4ccccc4nc32)cc1 (stereo not given)	1%	5.8µM*	-15	8.2µM*	12%	-2%
O=Cc1ccc(-n2nncc2-c2ccc([N+](=O)[O-])cc2)cc1	6%	-18%	12	u	-1%	-5%
O=C(N/N=C/c1ccc(-c2cccc(C(F)(F)F)c2)o1)c1ccccc1O	-3%	10µM*	0	8.2µM*	-1%	-1%
Clc1ccc2nc(-c3cccc(SC4CCCCC4)c3)c(NCc3ccccc3)n2c1	0%	16µM*	-24	u	-4%	0%
Nc1ccccc1NC(=O)c1ccccc1	-13%	21µM*	87	18µM*	-13%	-3%
CCCC(=O)NC(NC(=S)Nc1c(C)n(C)n(-c2ccccc2)c1=O)C(Cl)(Cl)Cl (stereo not given)	13%	u	1	29µM*	1%	9%
CCOC(=O)C(C)On1c(-n2nc(C)cc2C)nc2ccccc2c1=O (stereo not given)	u	u	75	u	u	u
COCCn1c(=O)c(-c2cn(C)c3ccccc23)nc2cnc(Oc3ccccc3)nc21	x	6%	x	-10%	x	x
Cc1nc2c(sc3nc4c(cc32)COC(C)(C)C4)c(=O)n1CC(=O)NCc1ccco1	u	3.3µM*	62	4.1µM*	x	7.1µM*
Cc1ccc(Cl)cc1NC(=O)COCc1cc(-c2ccco2)on1	x	-21%	x	u	x	x
Cc1oc(C)c2c(=O)cc(-c3ccc4c(c3)OCO4)cc(OC(=O)c3ccccc3Br)c12	x	16µM*	x	u	x	x
O=C(CSc1ccccc1C(=O)N1CCN(c2ccccc2)CC1)N1CCCC1	2%	u	6	-23%	3%	1%[9.24 µM]
Cc1nn2c(-c3cccc(NC(=O)c4ccco4)c3)nnc2c2ccccc12	-2%	21µM*	u	21µM*	1%	0%
CCC(c1nc2ccccc2[nH]1)N(CCCn1ccnc1)C(=O)c1ccc(C(F)(F)F)cc1 (stereo not given)	-13%	u	-1	-20%	x	8%
CCOC(=O)COc1ccc([N+](=O)[O-])cc1-c1ccnc2cc(-c3ccc(C)cc3)nn12	x	-3%	x	-21%	x	x
Nc1nc2ncccn2c1-c1ccc(F)cc1	16%	1%	29	-20%	x	24%
COc1cc(NC(=O)c2oc3ccccc3c2C)ccc1NC(=O)c1ccco1	-16%	u	-3	18µM*	-1%	0%
CCOc1ccc(CN2CCC(C(=O)Nc3cccc(-c4ccn[nH]4)c3)CC2)cc1Cl	u	u	-76*	u	-22%	18µM*
COCCNC(=S)N/N=C(\C)c1ccccc1O	9%	0.026µM*	u	0.082µM*	0%	10%
